In all, about 33,000 sequences were measured (“E-score (-0.5 to 0.5)”: median about -0.013, highest 2% from about 0.3 on). What follows is part of a selection rich in the highest values, with near analogues and random picks from the rest.

This assay concerns the target T1, Msn1 (UniProt P22148).
T1 sequence: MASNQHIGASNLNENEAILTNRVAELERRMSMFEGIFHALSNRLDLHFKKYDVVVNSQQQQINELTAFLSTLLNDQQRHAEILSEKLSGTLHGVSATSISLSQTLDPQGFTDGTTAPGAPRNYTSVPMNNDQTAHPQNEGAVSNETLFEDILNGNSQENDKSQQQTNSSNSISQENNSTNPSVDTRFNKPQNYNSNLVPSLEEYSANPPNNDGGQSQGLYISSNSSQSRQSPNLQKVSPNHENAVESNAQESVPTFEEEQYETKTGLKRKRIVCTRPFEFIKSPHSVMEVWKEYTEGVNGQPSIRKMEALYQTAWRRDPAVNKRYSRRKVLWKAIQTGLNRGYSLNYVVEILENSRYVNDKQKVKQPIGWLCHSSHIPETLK
Description: PBM E-score (8-mer binding enrichment) (E-score (-0.5 to 0.5)); higher = stronger / more preferred TF binding. As to conditions: protein concentration: 200 nM; construct: GST-full length. The essentials: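 E-scores (a modified Wilcoxon-Mann-Whitney statistic) were assigned by the Universal PBM Analysis Suite to every ungapped eight-base word pooled with its reverse complement. The input came from universal all-10-mer Agilent arrays made double-stranded by primer extension and probed with GST-tagged yeast transcription factors at about 100-200 nM. Fluorescent anti-GST detected bound protein, and masliner normalised the scans.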
As to GACATTGA, the “PBM E-score” value came out at 0.386.
The result for GACGGAAA reads 0.106; that for GTCCGGGA, 0.336; that for AAATGGAA, 0.131.
The result for GACGCCAA reads -0.157.
The result for TGAGGACA reads 0.46.
For GAGCCGCC, the “PBM E-score” value worked out at -0.217.
The result for ACATTCTG reads 0.162; that for GCAGCCCA, -0.0983; that for ATAGACAC, 0.245.
In the case of AGCGTGTC, the “PBM E-score” value is 0.0384.
The value for GACATGCA was 0.276; that for ATGTACAG was 0.185.
The value for ATGTCTAG was 0.373; that for GGCCAAAA was 0.00072; that for ATCTGTCG was 0.0829.
The result for GCCCTTTA reads -0.318; that for ATTCGCTG, 0.00671; that for GCATTTGA, 0.051.
Consider AGTCGGAG, for which the “PBM E-score” value turned out to be -0.189.
The value for CAGAATAC was 0.0673.
The result for TAATGTCA reads 0.259.
The value for GAATGACA was 0.34; that for ACGAATCG was 0.0506; that for AGACACAA was 0.332.
Turning to GCAAATTA, the “PBM E-score” value was -0.0115.
The result for GGTAACTA reads 0.18; that for CAAAGTTG, 0.101; that for ATTAGCAA, 0.22.
The result for AGGGCCAT reads -0.246.

The record behind these values is the supplement of paper PMC3334620.
